Reference: PubChem BioAssay (NCI)
Values joined by “and” are separate entries in the source; they are usually repeats but may differ in a detail not shown here. Equal entries are not always repeated. Compounds without any hit were thinned out: in the full panel of roughly 79,000, 15% have a hit. Rule as the data show it: active = growth inhibition above about 70%; inactive = the rest.

Key:
[1] = NCI Yeast Anticancer Drug Screen. Data for the rad50 strain (AID 155);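 also: 0% = growth of vehicle-only cultures of the same strain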; details: S. cerevisiae rad50 strain growth inhibition, hits give high values; at 50.0 µM unless noted
Outline: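 Cells are treated with compound, grown, and their growth is then scored against vehicle-only cultures of the same repair-deficient yeast strain.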

[2] = NCI Yeast Anticancer Drug Screen. Data for the mec2-1 strain (AID 157); details: S. cerevisiae mec2-1 strain, hits give high values; at 50.0 µM unless noted
Outline: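 mec2-1 yeast strain, carrying an alteration in DNA damage repair or cell cycle control, was exposed to compounds; growth inhibition was measured relative to vehicle-treated controls.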

[3] = NCI Yeast Anticancer Drug Screen. Data for the sgs1 mgt1 strain (AID 161);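 also: 0% = growth of cultures given vehicle only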; details: S. cerevisiae sgs1 mgt1 strain, hits give high values; at 50.0 µM unless noted
Outline: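 This yeast growth screen uses a strain with defined DNA-repair lesions; compound-treated growth is compared with vehicle-treated growth.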

[4] = NCI Yeast Anticancer Drug Screen. Data for the cln2 rad14 strain (AID 165);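 also: 0% = growth equal to vehicle treated cultures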; details: S. cerevisiae cln2 rad14 strain, hits give high values; at 50.0 µM unless noted
Outline: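 Yeast carrying cln2 and rad14 alterations (cell cycle control and DNA damage repair) were exposed to compounds. Growth inhibition was measured against vehicle-treated controls.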

[5] = NCI Yeast Anticancer Drug Screen. Data for the bub3 strain (AID 167); details: S. cerevisiae bub3 mutant strain, hits give high values; at 50.0 µM unless noted
Outline: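 Part of a panel of yeast mutants defective in DNA damage repair or cell cycle regulation. Each strain is grown with compound, and inhibition is calculated relative to solvent-treated cultures.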

[6] = NCI Yeast Anticancer Drug Screen. Data for the mlh1 rad18 strain (AID 175); details: S. cerevisiae mlh1 rad18 strain growth inhibition, hits give high values; at 50.0 µM unless noted
Outline: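 Growth inhibition of the yeast strain was measured after compound exposure and expressed relative to vehicle-treated controls. The strain carries defined defects in DNA damage repair.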

Measured: growth inhibition

CC1=NCC[N+]1(CCc1ccccc1)Cc1ccccc1 (centres undefined)
inactive: [1] 3.15% | [2] -5% | [3] -19.8% | [4] -26.9% | [5] -35% | [6] -11.7%

O/N=C(Sc1ccccn1)/C(=N/O)Sc1ccccn1
inactive: [1] -7.25% | [2] 0% | [3] -2.9% | [4] -3.05% | [5] 4.7% | [6] 4.9%

C=C1CC[C@@H](C)[C@](C)(CCc2ccoc2)C/C=C\C=C/1C(=O)O
inactive: [1] 23.7% | [2] 30.8% | [3] 18.6% | [4] 48.1% | [5] 25.6% | [6] 61.6%

CC(N)C(=O)NO (centres undefined)
inactive: [1] -20.4% | [2] -24.6% | [3] -16.2% | [4] -40.6% | [5] 4.85% | [6] -36%

O=C(/C=C/c1ccc(OCc2ccccc2)cc1)c1cccc([N+](=O)[O-])c1
inactive: [1] 4.7% | [2] 6.35% | [3] -5.85% | [4] 9.15% | [5] -0.05% | [6] 12.2%

N#C/C(=C/NC(N)=S)C(N)=O
inactive: [1] -25.6% | [2] 10.3% | [3] -16.4% | [4] 14.6% | [5] -27.1% | [6] 20.7%

COc1cc2c(=O)[nH]c3cc(N)ccc3c2cc1N
inactive: [1] 9.6% | [2] 7.9% | [3] -4.2% | [4] -7.8% | [5] -3.95% | [6] 0.6%

CCN(CC)CCNC(=O)c1cc(N2CCOCC2)ccn1
inactive: [1] 23.3% | [2] 11.7% | [3] 18.5% | [4] 1.05% | [5] 30.6% | [6] 45.5%

Cc1[nH]c(=S)[nH]c1C
inactive: [1] 4.1% | [2] 9.5% | [3] 12.2% | [4] 10% | [5] 15.7% | [6] 12.6%

COc1nc2nccnc2c(=O)n1C
inactive: [1] -18.2% | [2] -4.65% | [3] -16.5% | [4] 14.4% | [5] -7.55% | [6] -3.3%

O=c1[nH]c(-c2ccccc2)nc2nc3ccc([N+](=O)[O-])cc3[n+]([O-])c12
inactive: [1] 19.9% | [2] -2% | [3] -1.75% | [4] -7.55% | [5] -1% | [6] 7%

CCN(CC)C(=O)c1c(N2CCOCC2)cc(N(CC)CC)oc1=O
inactive: [1] -10.2% | [2] -8.25% | [3] -46.6% | [4] -8.85% | [5] -37.9% | [6] -40.6%

C[C@]12C=CC(=O)C=C1CC[C@@H]1[C@@H]2C(=O)C[C@@]2(C)[C@H]1CC[C@]2(O)C(=O)COC(=O)CSc1c2ccccc2nc2ccccc12
inactive: [1] 35.6% | [2] 5.8% | [3] 8.15% | [4] 24.8% | [5] -9.4% | [6] 19.3%

CCCCCCCCCCCCCCCC(=O)c1ccccc1
inactive: [1] 33.2% | [2] 27.2% | [3] 28.4% | [4] 52.6% | [5] 21.1% | [6] 42.5%

CCC12C=CCN3CC[C@@]4(c5cc([C@@]6(C(=O)OC)C[C@@H]7CN(CCc8c6[nH]c6ccccc86)C[C@](O)(CC)C7)c(OC)cc5N(C)[C@H]4[C@@](O)(C(=O)NCCCCCCCCCCCC(=O)O)[C@@H]1O)C32 (some centres undefined)
inactive: [1] 19% | [2] 19.8% | [3] 21.6% | [4] 5% | [5] 25.3% | [6] -17.6%

CC(=O)CCn1[nH]c(=O)c2ccccc2c1=O
inactive: [1] -2.05% | [2] 7.35% | [3] 1.6% | [4] 7.9% | [5] -3.15% | [6] 10.9%

CC(=O)CC(=O)Nc1nc2ccccc2s1
inactive: [1] -4.45% | [2] 2.65% | [3] 9.05% | [4] -13.2% | [5] -7.5% | [6] 15.2%

COc1ccc(C(=O)CC(c2ccccc2)C(C#N)c2ccccc2)cc1 (centres undefined)
inactive: [1] 1.8% and -5.7% | [2] 5.6% and -8.55% | [3] -6.2% and 26.1% | [4] -107% and -72.5% | [5] 8.95% and -5.05% | [6] -7% and 8.5%

OC1COC(CCl)OC1C1OC(CCl)OCC1O (centres undefined)
inactive: [1] 10.2% | [2] 23.6% | [3] 17.9% | [4] 6.3% | [5] 19.4% | [6] 25.9%
